Read-out in assay [1]: Monocyte Chemoattractant Protein-1 (MCP1), CCL2 (gene 6347)
As to the kind of experiment: BSK_SAg_MCP1: BioMAP Diversity Plus: SAg Assay for Monocyte Chemoattractant Protein-1 (MCP1) Biomarker Activity (AID 2283090). The following applies: primary human HUVEC with PBMC; actives raise or lower the signal. The method, boiled down: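 MCP-1 levels in the endothelial–PBMC SAg co-culture were quantified by ELISA at 24 h post-dosing; both increases and decreases versus DMSO scored. Cytotoxicity monitored by SRB total protein in parallel cultures.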

Read-out in assay [2]: E-selectin (Homo sapiens) (UniProt P16581)
As to the kind of experiment: BSK_SAg_Eselectin: BioMAP Diversity Plus: SAg Assay for Eselectin Biomarker Activity (AID 2283091). The following applies: primary human HUVEC with PBMC; actives raise or lower the signal. The method, boiled down:
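Human umbilical vein endothelial cells co-cultured with peripheral blood mononuclear cells, SAg system. E-selectin is measured by ELISA 24 h after dosing and fitted bidirectionally against DMSO. Cytotoxicity is checked by SRB staining of parallel cultures.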

Read-out in assay [3]: Monokine induced gamma interferon (MIG), CXCL9 (gene 4283)
As to the kind of experiment: BSK_SAg_MIG: BioMAP Diversity Plus: SAg Assay for Monokine induced gamma interferon (MIG) Biomarker Activity (AID 2283092). The following applies: primary human HUVEC with PBMC; actives raise or lower the signal. The method in brief: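 Endothelial cells and PBMC were co-cultured, exposed to test chemicals, and sampled 24 h later. MIG was measured by ELISA, and responses were fitted in both directions relative to DMSO.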

A short description of assay [4]: BSK_SAg_PBMCCytotoxicity: PBMC Cytotoxicity Assessment in the BioMAP Diversity Plus: SAg Assay (AID 2283093).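 Further: PBMC viability measured as Alamar Blue reduction fluorescence at 546/580 nm; fitted both ways against DMSO so a hit may be loss or gain of signal.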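 On AC50: PBMC superantigen activated with SEB plus TSST-1 one hour after compound addition.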 The following applies: primary human HUVEC with PBMC. The method, boiled down: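 Compound added to 75,000 PBMC/well for 1 h; SEB and TSST-1 then added at 20 ng/mL final each; 90 h incubation; Alamar Blue 6 h; read 546/580 nm ex/em. Activity fitted bidirectionally relative to DMSO baseline.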

Read-out in assay [5]: Interleukin-8 (IL8), CXCL8 (gene 3576)
The assay can be described thus: BSK_SAg_IL8: BioMAP Diversity Plus: SAg Assay for Interleukin-8 (IL8) Biomarker Activity (AID 2283094). The following applies: primary human HUVEC with PBMC; actives raise or lower the signal. The method in brief:
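Human umbilical vein endothelial cells co-cultured with PBMC, stimulated with superantigen; IL-8 measured by ELISA 24 h after chemical dosing. Bidirectional fitting versus DMSO; SRB staining in parallel cultures tracks cytotoxicity.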

Assay [6] in a line: BSK_SAg_Proliferation: Cell Proliferation Assessment in the BioMAP Diversity Plus: SAg Assay (AID 2283095). The following applies: primary human HUVEC with PBMC. The method, boiled down: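 Human umbilical vein endothelial cells co-cultured with PBMC; sulforhodamine B total-protein staining (0.1% SRB after 10% TCA fixation, absorbance 560 nm) at 96 h in sub-confluent culture. Fitted bidirectionally against DMSO.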

The nature of assay [7]: BSK_SAg_SRB: Viability Assessment in the BioMAP Diversity Plus: SAg Assay (AID 2283096).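 Further: cells read one day after compound addition; hits may be either gain or loss of signal compared with DMSO.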 The following applies: primary human HUVEC with PBMC. The method, boiled down: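 Total protein by sulforhodamine B staining, 24 h after dosing, in HUVEC–PBMC co-culture; DMSO-referenced bidirectional fitting.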
The target of assay [8] is human CYP19A1, CYP19A1 (gene 1588) (UniProt P11511). As to the kind of experiment: NVS_ADME_hCYP19A1: NovaScreen (NVS) CYP450-related Enzyme Activity (ADME) Assay for human CYP19A1 (AID 2283098; active means hit-call score of the fitted dose curve at least 0.9, where 1 is the maximum;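 on AC50: potency for inhibitors seen as loss of fluorescent enzyme signal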). The method, boiled down:
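Biochem, cell-free; recombinant enzyme + specific substrate; fluorescence intensity at 0.5 h post-dose; 10 uM duplicate primary, conc. series for actives; acetonitrile = negative control/baseline; positive and negative controls on every plate.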

Assay [9] addresses Cytochrome P450 2C19 (Homo sapiens) (UniProt P33261). As to the kind of experiment: NVS_ADME_hCYP2C19: NovaScreen (NVS) CYP450-related Enzyme Activity (ADME) Assay for human CYP2C19 (AID 2283113; active means hit-call score of the fitted dose curve at least 0.9, where 1 is the maximum;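 on AC50: potency for inhibition seen as loss of fluorescent signal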). The method in brief:
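Cell-free recombinant human CYP2C19 from insect cells, fluorescent substrate; activity read by fluorescence intensity 1 h after dosing. Primary screen in duplicate at 10 uM; actives retested in concentration series. Signal loss versus acetonitrile negative control.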

The target in assay [10] is human CYP2A6, CYP2A6 (gene 1548) (UniProt P11509). As to the kind of experiment: NVS_ADME_hCYP2A6: NovaScreen (NVS) CYP450-related Enzyme Activity (ADME) Assay for human CYP2A6 (AID 2283099; active means hit-call score of the fitted dose curve at least 0.9, where 1 is the maximum). The method in brief:
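Recombinant human CYP2A6 expressed in insect cells, cell-free; fluorogenic substrate turnover read by fluorescence intensity 0.5 h after dosing. Primary screen 10 uM in duplicate, then concentration-response up to 20 uM; acetonitrile as negative control.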

Values joined by “and” are separate entries in the source; they are usually repeats but may differ in a detail not shown here. Identical values can stand only once. Inconclusive results are not listed. More than one record can exist for a structure, and the calls need not agree. Active and inactive are the calls of the source. How the source made its calls, unless noted: active means hit-call score of the fitted dose curve at least 0.9, where 1 is the maximum; inactive means score below 0.9.

E-selectin (Homo sapiens), sequence (P16581 whole entry, looked up): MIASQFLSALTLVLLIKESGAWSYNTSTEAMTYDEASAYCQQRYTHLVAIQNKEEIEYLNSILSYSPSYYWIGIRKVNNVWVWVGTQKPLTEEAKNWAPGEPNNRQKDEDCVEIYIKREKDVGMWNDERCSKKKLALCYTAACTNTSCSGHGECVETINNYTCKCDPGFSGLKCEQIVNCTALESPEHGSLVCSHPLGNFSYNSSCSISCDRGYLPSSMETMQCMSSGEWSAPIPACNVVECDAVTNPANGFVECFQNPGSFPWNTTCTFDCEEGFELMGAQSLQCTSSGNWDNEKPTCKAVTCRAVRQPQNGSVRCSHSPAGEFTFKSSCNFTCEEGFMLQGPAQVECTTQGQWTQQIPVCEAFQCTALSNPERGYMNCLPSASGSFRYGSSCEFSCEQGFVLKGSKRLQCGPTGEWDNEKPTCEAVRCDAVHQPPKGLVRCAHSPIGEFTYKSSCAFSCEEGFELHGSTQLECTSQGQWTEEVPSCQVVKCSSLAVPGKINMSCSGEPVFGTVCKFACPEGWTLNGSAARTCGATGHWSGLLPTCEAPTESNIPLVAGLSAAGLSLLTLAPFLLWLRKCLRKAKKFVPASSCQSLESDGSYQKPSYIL
human CYP19A1, CYP19A1 (gene 1588), sequence (P11511 whole entry, looked up): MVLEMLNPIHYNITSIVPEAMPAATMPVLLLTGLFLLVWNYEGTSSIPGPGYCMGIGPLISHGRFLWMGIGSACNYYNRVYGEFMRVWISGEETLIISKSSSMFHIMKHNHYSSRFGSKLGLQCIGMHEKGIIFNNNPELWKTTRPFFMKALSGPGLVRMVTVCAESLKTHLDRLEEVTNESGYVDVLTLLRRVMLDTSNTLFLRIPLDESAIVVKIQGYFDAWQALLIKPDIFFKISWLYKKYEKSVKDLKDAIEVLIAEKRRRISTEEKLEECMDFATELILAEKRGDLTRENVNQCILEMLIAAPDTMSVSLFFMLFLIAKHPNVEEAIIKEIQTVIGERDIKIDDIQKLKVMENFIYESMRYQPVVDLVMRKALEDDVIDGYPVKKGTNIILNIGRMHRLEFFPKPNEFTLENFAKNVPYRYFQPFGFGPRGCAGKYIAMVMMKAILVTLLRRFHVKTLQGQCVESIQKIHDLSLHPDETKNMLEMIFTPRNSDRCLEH
human CYP2A6, CYP2A6 (gene 1548), sequence (P11509 whole entry, looked up): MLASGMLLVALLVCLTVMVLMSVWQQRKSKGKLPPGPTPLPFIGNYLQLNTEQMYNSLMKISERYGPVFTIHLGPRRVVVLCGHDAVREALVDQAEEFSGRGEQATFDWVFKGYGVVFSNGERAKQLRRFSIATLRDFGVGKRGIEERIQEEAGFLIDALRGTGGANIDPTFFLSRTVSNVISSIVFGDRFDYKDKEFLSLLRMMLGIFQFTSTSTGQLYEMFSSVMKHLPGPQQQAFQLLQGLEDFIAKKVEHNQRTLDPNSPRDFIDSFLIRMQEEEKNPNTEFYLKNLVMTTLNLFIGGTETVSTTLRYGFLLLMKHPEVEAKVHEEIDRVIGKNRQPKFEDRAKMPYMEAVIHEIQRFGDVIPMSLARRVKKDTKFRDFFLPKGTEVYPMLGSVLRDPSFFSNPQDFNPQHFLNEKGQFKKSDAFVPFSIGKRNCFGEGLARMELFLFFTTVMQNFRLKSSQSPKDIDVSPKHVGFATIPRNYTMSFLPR

For the compound `CC(C)(C)OOC(C)(C)C`, the outcome in assay [1], in assay [2], in [3], in [4], in assay [5] and in assay [6] was inactive. Moreover, the outcome in assay [7] was inactive.

As for `O=[N+]([O-])c1ccc(Cl)c(Cl)c1`, the result in assay [1], in assay [2], in [3], in [4], in assay [5] and in assay [6] was inactive. Besides, in assay [7], the result was inactive.

On to `Nc1ccc([N+](=O)[O-])cc1Cl`, for which the outcome in [1], in [2], in assay [3], in assay [4], in [5] and in assay [6] was inactive. For the same compound, the result in assay [7] was inactive.

For `NC(=O)C(F)(F)C(F)(F)F`, the outcome in assay [1], in assay [2], in assay [3], in assay [4], in [5] and in assay [6] was inactive. The outcome in [7] was inactive.

In the case of `O=S(=O)(F)C(F)(F)C(F)(F)C(F)(F)C(F)(F)C(F)(F)C(F)(F)C(F)(F)C(F)(F)F`, the outcome in assay [1], in assay [2], in [3], in assay [4], in assay [5] and in [6] was inactive. Further, in [7], the result was inactive.

For `N#Cc1cc([N+](=O)[O-])ccc1N`, the result in assay [1], in [2], in [3], in assay [4], in assay [5] and in [6] was inactive. Moreover, the result in assay [7] was inactive.

Take `O=C(O)C(F)(F)OC(F)(F)C(F)(F)OC(F)(F)C(=O)O`: the result in assay [1], in assay [2], in assay [3], in assay [4], in assay [5] and in assay [6] was inactive. Also, the outcome in assay [7] was inactive.

For the compound `ClC(Cl)=C(c1ccc(Cl)cc1)c1ccccc1Cl`, the AC50 in [1] was 25.9 µM (active); in assay [2] it was 20 µM (active); in assay [3], 20 µM (active); in assay [4], 10.9 µM (active); in assay [5], 20 µM (active); in assay [6], 6.98 µM (active). In [7], the AC50 is 30.3 µM (active).

In the case of `ClC(Cl)c1ccccc1`, the outcome in assay [1], in [2], in assay [3], in assay [4], in assay [5] and in assay [6] was inactive. Further, in [7], the result was inactive.

For the compound `Cc1c([N+](=O)[O-])cc2c(c1[N+](=O)[O-])C(C)(C)CC2(C)C`, the outcome in assay [1], in assay [2], in [3], in assay [5] and in [7] was inactive. Further, the figures for the AC50 in assay [4] and in [6] were 15.3 µM (active) and 7.41 µM (active), respectively.

In the case of `CCOc1ccc(C(C)(C)COCc2cccc(Oc3ccccc3)c2)cc1`, the outcome in assay [1], in assay [2], in [3], in assay [4], in [5] and in assay [7] was inactive. Besides, in [8], the outcome was inactive. Further, the AC50 in [6] was 20 µM (active).

With `CCCCCCCc1ccc(O)cc1`, the AC50 in [1] was 36 µM (active); in assay [2] it was 31.6 µM (active); in [3], 37.2 µM (active); in [4], 27.5 µM (active); in assay [5], 33.1 µM (active); in assay [6], 18.8 µM (active). Further, the AC50 in assay [7] was 37.1 µM (active); in [8], 5.15 µM (active). Moreover, the compound was called inactive in assay [8] and in [9].

Turning to `CCN(CC)c1ccccc1`, the result in [1], in assay [2], in [3], in assay [4], in assay [5] and in assay [6] was inactive. Besides, the outcome in assay [7] was inactive.

Turning to `CN(C)C(=O)Cl`, the outcome in assay [1], in assay [2], in assay [3], in assay [4], in [5] and in assay [6] was inactive. In addition, the outcome in [7] and in assay [10] was inactive.

On to `CCOS(=O)(=O)OCC`, for which the result in assay [1], in [2], in [3], in assay [4], in assay [5] and in assay [6] was inactive. In addition, the outcome in [7] was inactive.

As for `ClC(Cl)(Cl)c1ccccc1`, the result in assay [1], in assay [2], in [3], in assay [4], in assay [5] and in assay [6] was inactive. The outcome in assay [7] was inactive.

As for `CCCN(CCC)c1c([N+](=O)[O-])cc(C(C)C)cc1[N+](=O)[O-]`, the AC50 in assay [1] was 37.1 µM (active); in [2], 30.3 µM (active); in assay [4], 13.9 µM (active); in [5] it was 32.4 µM (active); in assay [6], 14.7 µM (active); in [7], 29.5 µM (active). Moreover, in assay [3], the result was inactive.

`O=C(O)C(Cl)Cl`: the outcome in assay [1], in assay [2], in assay [3], in [4], in assay [5] and in assay [6] was inactive. Further, in [7], the outcome was inactive.

For `Cc1cccc(N)c1`, the outcome in assay [1], in assay [2], in [3], in assay [4], in assay [5] and in [6] was inactive. Moreover, in assay [7], the outcome was inactive.

As to `CC(Cl)CN(C)C` (stereo not drawn), the AC50 in assay [1] was 0.0162 µM (active); in assay [2], 20 µM (active); in [6], 20 µM (active). Also, the outcome in [3], in assay [4], in [5] and in assay [7] was inactive.

`COP(N)(=S)OC`: the outcome in [1], in [2], in [3], in assay [4], in [5] and in [6] was inactive. Besides, in assay [7], the outcome was inactive.

In the case of `OCC(F)(F)OC(F)(F)C(F)(F)OC(F)(F)C(F)(F)OC(F)(F)F`, the AC50 in [1] is 45.9 µM (active) and 24.8 µM (active); in [2], 39.4 µM (active) and 45.2 µM (active); in assay [4], 15.3 µM (active) and 21.2 µM (active); in [5], 43.9 µM (active) and 43.4 µM (active); in [6], 39 µM (active) and 21 µM (active); in [7] it was 30 µM (active). Further, the outcome in assay [3] and in assay [7] was inactive.

On to `[N-]=[N+]=[N-]`, for which the outcome in [1], in assay [2], in [3], in [4], in [5] and in [6] was inactive. The result in assay [7] was inactive.

With `COCCOCCO`, the result in assay [1], in assay [2], in [3], in assay [4], in [5] and in assay [6] was inactive. Further, the outcome in [7] was inactive.

As for `Cc1ccc([N+](=O)[O-])cc1C`, the result in assay [1], in assay [2], in assay [3], in [4], in assay [5] and in assay [6] was inactive. In addition, the result in assay [7] and in assay [8] was inactive. For the same compound, in assay [9], the AC50 is 2.77 µM (active).

Source of the values: PubChem BioAssay (EPA / NIEHS).
